Test results from PubChem BioAssay (NCI).
About 83,000 compounds went through this panel and 20% of them were active in at least one assay; those are over-represented in the sample as a whole.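 Growth was measured after 48 h exposure to one concentration of compound in 96-well plates. Values under 10 count as active.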 Activity calls are given as the source filed them.

system: EKVX NSCLC; assay: NCI-60 one-dose screen, 48 h (100 = growth as untreated, 0 = no growth, -100 = all killed); settings: 10 µM

| SMILES | growth |
| --- | --- |
| Cc1ccc(/C=C/C(=O)c2ccc(NC(=O)CSc3nnc(-c4c[nH]c5ccccc45)n3-c3ccccc3)cc2)cc1 | 77% (inactive) |
| CCCn1c(O)c(N=Nc2nc(-c3cc4ccccc4oc3=O)cs2)c2cc(Br)ccc21 | 92.8% (inactive) |
| COc1ccc2[nH]c(=O)c(CSc3nccc(-c4ccc(Cl)cc4)n3)cc2c1 | 7.4% (active) |
| COc1cc(/C=C/C(=O)c2cc(OC)c(OC)c(OC)c2)ccc1Oc1nc(Nc2ccc(F)cc2)nc(N(C)C)n1 | 20.6% (inactive) |
| c1ccc(C(=C(c2ccc(OCCN3CCCCC3)cc2)c2ccc(OCCN3CCCCC3)cc2)C2CCCC2)cc1 | 21.4% (inactive) |
| Cc1ccc(/C=C(\C#N)n2nnc3c(F)cccc32)cc1 | 28.8% (inactive) |
| O=C1Nc2ccc(F)cc2/C1=C/c1cccc(OCc2ccccn2)c1 | 28.3% (inactive) |
| Cc1ccc(-c2cc(C(=O)N=Nc3c(O)[nH]c4ccc(Br)cc34)c3ccccc3n2)cc1 | 60.6% (inactive) |
| Cc1cc(C)nc(NS(=O)(=O)c2ccc(N/C(N)=N/c3nccc(-c4ccccc4)n3)cc2)n1 | 43% (inactive) |
| COc1ccc(NC(=O)Nc2ccc(OCC(=O)N=Nc3c(O)[nH]c4ccc([N+](=O)[O-])cc34)cc2)cc1 | 83.7% (inactive) |
| COc1ccc(-c2nc(Nc3ccccc3S(N)(=O)=O)c3ccccc3n2)cc1 | 65% (inactive) |
| CCCCCc1ccc(S(=O)(=O)N(C(C)=O)c2cc(-c3csc(N(C)C(C)=O)n3)ccc2N2CCN(C)CC2)cc1 | 62.7% (inactive) |
| NS(=O)(=O)c1ccc(N=Nc2c(O)n(CC(=O)Nc3ccccc3Br)c3ccccc23)cc1 | 49.1% (inactive) |
| CN(C)c1nc(NCCNS(=O)(=O)c2ccc(C(=O)/C=C/c3ccccc3)cc2)nc(Nc2ccc(F)cc2)n1 | 29.1% (inactive) |
| CC1=C2C(=C[C@@](C)(COCOCCCl)[C@@H]2O)C(=O)[C@](C)(O)C12CC2 | -62.1% (active) |
| COC[C@@H](CC(C)C)N=C1NC(=O)/C(=C/c2ccc3ncoc3c2)N1 | 18% (inactive) |
| CC1=C2C(=C[C@@](C)(CO)[C@@H]2O)/C(=N\N)[C@](C)(O)C12CC2 | -44.2% (active) |
| CN1CCc2c(sc3ncnc(N/N=C/c4ccc5ccccc5c4)c23)C1 | 90.4% (inactive) |
| Cc1cccc(-c2nc(Nc3ccccc3C(=O)O)c3ccccc3n2)c1 | 21% (inactive) |

| SMILES | growth |
| --- | --- |
| COc1ccc2[nH]c(O)c(N=NC(=O)COc3ccc(NC(=O)Nc4ccc(Cl)cc4)cc3)c2c1 | 84.8% (inactive) |
| CN1CCN(Cc2ccc(NC(=O)c3cncc(C#Cc4cnc5ccc(N[C@H]6CCOC6)nn45)c3)cc2C(F)(F)F)CC1 | -99.4% (active) |
| N#Cc1c(Cl)nc(SCc2ccc(F)cc2)nc1-c1ccc(F)cc1 | 89.1% (inactive) |
| CONC[C@]1(C)C=C2C(=O)[C@](C)(O)C3(CC3)C(C)=C2[C@H]1O | -45.3% (active) |
| CCCCOc1ccc(Nc2nc3ccccc3nc2Nc2ccc(OCCCC)cc2)cc1 | 82.2% (inactive) |
| C=C1CCC2C3(C)COC(c4cccc(F)c4)OC3CCC2(C)C1CC(O)C1=CCOC1=O (configuration not stated) | 87.9% (inactive) |
| COc1ccc(/C=N/N=C(\C)c2ccc3c(c2)Nc2ccccc2S3)cc1O | 40.4% (inactive) |
| O=S(=O)(Nc1ncccn1)c1ccc(-n2c(-c3ccc(Br)cc3)nc(-c3ccccc3)c2-c2ccccc2)cc1 | 16.1% (inactive) |
| C[C@H]1[C@H](C)CC[C@]2(COC(=O)CCC(=O)NCC#CCN3CCNCC3)CC[C@]3(C)C(=CC[C@@H]4[C@@]5(C)CCCNC(C)(C)[C@@H]5CC[C@]43C)[C@H]12 | 73.4% (inactive) |
| CN1CCN(Cc2ccc(C(=O)Nc3cccc(Nc4ccc5c(O)cccc5n4)c3)cc2C(F)(F)F)CC1 | -45.6% (active) |
| CC(=O)Nc1ccc(-c2cn(-c3cccc(C(=O)Nc4cccc(OC(F)(F)F)c4)c3)nn2)cn1 | 105% (inactive) |
| CCOC(=O)C1=C(N)N(c2ccccc2)C2=C(C(=O)CC(C)(C)C2)C1c1ccccc1OC (configuration not stated) | 91.9% (inactive) |
| O=c1[nH]c2ccccc2cc1CSc1ccc(Nc2nccc(-c3ccc(C(F)(F)F)cc3)n2)cc1 | 7.65% (active) |
| COC(=O)C[C@](O)(CCCC(C)(C)O)C(=O)O[C@H]1C(OC)=C[C@@]23CCC(=O)N2CCc2cc4c(cc2[C@@H]13)OCO4 | 103% (inactive) |
| COc1ccc2[nH]c(O)c(N=NC(=O)c3cc(-c4ccc(C)cc4)nc4ccccc34)c2c1 | 97.6% (inactive) |
| COc1ccc(CN2[C@H](C(=O)NCc3ccc(C(=O)NO)cc3)Cc3c([nH]c4ccccc34)[C@H]2C2CC2)cc1 | 51.6% (inactive) |
| COc1ccc(C2N(c3ccc(Br)cc3)N=C(C(C)=O)N2[C@H]2[C@H](OC(C)=O)O[C@H](COC(C)=O)[C@@H](OC(C)=O)[C@@H]2OC(C)=O)cc1 (some centres not stated) | 59.4% (inactive) |
| CN(CCF)c1ccc(/C=C/C(=O)c2ccc(N)cc2O)cc1 | 93.8% (inactive) |
